Inconclusive results are not listed. Entries that show only a call come without a potency. Unmarked numbers belong to inactive results. Active and inactive are the calls of the source. Calls follow the shape of the full dose curve.
The compounds below were run against Beta-2 adrenergic receptor (Homo sapiens) (UniProt P07550) (assay: Adrenergic beta2 receptor (ADRB2) small molecule antagonists, cell-based qHTS assay (AID 1963592; also: nearly all actives have a fitted effect of over 50% in size)). Details: CHO-ADRB2 cells, isoproterenol-stimulated cAMP HTRF ratio, 0.5 h; series mostly up to 92.4 µM; activity change, negative = inhibition: at the top concentration.
Source text: U.S. Tox21 Program National Center for Advancing Translational Sciences [NCATS] Division of Preclinical Innovation [DPI] U.S. Environmental Protection Agency [EPA] National Institutes of Environmental Health Sciences [NIEHS] National Toxicology Program [NTP] U.S. Food and Drug Administration [FDA] Tox21 Assay Overview: Beta adrenergic receptors (Beta-ARs) belong to the G-protein coupled receptor (GPCR) superfamily, includes three subtypes - beta1, beta2, and beta3. Beta1-AR is the predominant receptor subtype expressed in the heart, and beta2-AR is expressed in the kidney, lung, blood vessel and in the heart, and beta3 is found in the adipocytes. Beta1 and 2 ARs couple to Gs protein and elevate cyclic adenosine mono phosphate (cAMP), which activates protein kinase A and leads to the downstream signaling responsible for the physiological actions. Beta-AR agonists or antagonists are the most prescribed therapeutic agents for heart failure and asthma, and these were one of the first target receptors for the rational drug design. Tox21 10K compound library was screened using the cAMP-Gs dynamic assay (Cisbio Bioassays, Shelton, CT) to identify agonists/antagonists of the Gs-coupled human adrenergic, beta2 receptor (ADRB2) in the CHO-ADRB2 cell line (Codex BioSolutions, Inc. Gaithersburg, MD), which stably over-expresses ADRB2. The principle of cAMP-Gs dynamic assay is based on HTRF technology, which facilitates the fluorescence resonance energy transfer (FRET) between donor Europium cryptate and acceptor d2-labeled cAMP. The cAMP generated within cells competes with the red acceptor, d2-labled cAMP, for binding to the monoclonal anti-cAMP-cryptate (Europium donor). An increase in intracellular cAMP leads to the disruption of FRET signal, and the signal is inversely proportional to the cAMP concentration. Propranolol HCl (Sigma-Aldrich, St. Louis, MO) was used as a positive control in the screening.
Tox21 Assay Protocol Summary: CHO-ADRB2 cells were dispensed at 1,000/well in 4uL assay medium into white/solid 1536-well plates (Greiner Bio-One North America Inc., Monroe, NC) using a Multidrop Combi dispenser (ThermoFisher Scientific, Waltham, MA). The assay plates were incubated at 37C and 5% CO2 for an overnight (18-20hr). Then positive control and test compounds dissolved in DMSO were transferred to the assay plates at 23nL using a Pintool station (Wako, San Diego, CA). Following the compound and positive control transfer, 1uL agonist-stimulation mix containing 1nM Isoproterenol HCl, 100uM IBMX and 25uM Ro-20-1724 was added to each well of the assay plates using BioRAPTR Flying Reagent Dispenser (FRD, Beckman Coulter, Brea, CA). The assay plates were incubated at room temperature for 0.5hr. Then 2.5ul each d2-labled cAMP and anti-cAMP-cryptate solutions were added separately to each well of the assay plates using an FRD and the assay plates were incubated at room temperature for 1hr. The fluorescence signal was measured at two different wavelengths (665nm and 615nm) using an Envision plate reader (Perkin Elmer, Shelton, CT). Data were expressed as the ratio of 665 nm/615 nm.

Beta-2 adrenergic receptor (Homo sapiens), sequence (P07550 whole entry, looked up): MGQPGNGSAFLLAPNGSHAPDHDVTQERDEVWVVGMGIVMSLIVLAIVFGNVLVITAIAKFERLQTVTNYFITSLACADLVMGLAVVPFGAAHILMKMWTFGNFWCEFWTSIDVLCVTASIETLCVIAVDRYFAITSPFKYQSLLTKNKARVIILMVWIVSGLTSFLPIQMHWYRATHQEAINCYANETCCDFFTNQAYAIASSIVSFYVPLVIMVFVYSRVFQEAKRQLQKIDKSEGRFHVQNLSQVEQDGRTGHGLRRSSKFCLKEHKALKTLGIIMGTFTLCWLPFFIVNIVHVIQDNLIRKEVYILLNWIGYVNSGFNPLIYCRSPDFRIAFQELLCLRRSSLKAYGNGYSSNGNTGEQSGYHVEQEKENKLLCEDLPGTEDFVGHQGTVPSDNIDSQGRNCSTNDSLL

Structure (SMILES) | activity change, negative = inhibition | Potency
CCCBr | 0.0992% | 
Cn1cc[n+](C)c1 (tested in a mixture with another compound) | 4.76% | 
CCC[CH2][Sn]([Cl])([Cl])[Cl] |  | inactive
C#C[C@]1(O)CC[C@H]2[C@@H]3CCC4=CC(=O)CC[C@]4(C)[C@H]3CC[C@@]21C |  | inactive
C[N+](C)(C)C |  | inactive
ClCCN1CCOCC1 | -10.3% | 
CC1CC(=O)O1 (stereo not given) |  | inactive
CNC(=O)O/N=C/C(C)(C)SC |  | inactive
O=C1C2CC=CCC2C(=O)N1SC(Cl)(Cl)Cl (stereo not given) | -11.2% | 
O=S1OCC2C(CO1)C1(Cl)C(Cl)=C(Cl)C2(Cl)C1(Cl)Cl (stereo not given) | 11.1% | 
COP(=S)(OC)Oc1cc(Cl)c(Cl)cc1Cl |  | inactive
N#Cc1ccncc1 | -1.56% | 
Clc1ccc(Cl)cc1 |  | inactive
CCCC1CCCCN1 (stereo not given) | 2.29% [at 42.5 µM] | 
Nc1ncn[nH]1 |  | inactive
Clc1cccc(Cl)c1 |  | inactive
C=C(C)[C@H]1Cc2c(ccc3c2O[C@@H]2COc4cc(OC)c(OC)cc4[C@@H]2C3=O)O1 |  | inactive
Nc1ccc(Cc2ccc(N)cc2)cc1 |  | inactive
Nc1cc(Cl)cc(C(=O)O)c1Cl |  | inactive
Cc1ccc(N)cc1Cl |  | inactive

Structure (SMILES) | activity change, negative = inhibition | Potency
C[C@@H]1O[C@@H](O[C@H]2C[C@@H](O)[C@]3(CO)[C@H]4[C@H](O)C[C@]5(C)[C@@H](C6=CC(=O)OC6)CC[C@]5(O)[C@@H]4CC[C@]3(O)C2)[C@H](O)[C@H](O)[C@H]1O |  | inactive
ClCC(Cl)(Cl)Cl | -1.55% | 
Cl |  | inactive
CCNc1nc(Cl)nc(NC(C)C)n1 |  | inactive
CCCC[N+]1(C)CCCC1 (tested in a mixture with another compound) | 1.32% | 
Nc1ccccc1C(=O)O |  | inactive
c1ccc(C2CO2)cc1 (stereo not given) | -3.02% | 
ClC(Cl)(Cl)Br |  | inactive
O=[N+]([O-])O |  | inactive
CCOc1nc(F)cc2nc(S(=O)(=O)Nc3c(Cl)cccc3Cl)nn12 | -4.32% | 
CC[N+]1(C)CCCC1 |  | inactive
C[C@]12CCC(=O)C=C1CC[C@@H]1[C@@H]2CC[C@]2(C)C(=O)CC[C@@H]12 |  | inactive
O=[N+]([O-])c1ccc([As](=O)(O)O)cc1 |  | inactive
OCCOc1ccccc1 |  | inactive
CC(O)CCO (stereo not given) |  | inactive
CCCOC(=O)c1cncn1C(C)c1ccccc1 (stereo not given) | -14.2% [at 42.5 µM] | 
CCOC(=O)C1(c2ccccc2)CCN(CCC(C#N)(c2ccccc2)c2ccccc2)CC1 | 0.41% [at 42.5 µM] | 
C[C@]12CC[C@H]3[C@@H](CCC4=CC(=O)CC[C@@H]43)[C@@H]1CC[C@@H]2O |  | inactive
CC(C)(O)C(Cl)(Cl)Cl | -6.47% [at 42.5 µM] | 
Cc1ccc(N=CN(C)C=Nc2ccc(C)cc2C)c(C)c1 |  | inactive

— PubChem BioAssay (Tox21)
